# Test results taken from PubChem BioAssay (NCATS).
# “And” between values parts separate entries of the source, which are not always exact repeats. Equal values may be shown once. The source made the active and inactive calls. Where a call stands in place of a potency, no number is given. Unless noted, calls come from the whole dose curve; as a rule, active = well fitted cell-killing curve with a large enough effect; inconclusive = small, poorly fitted or top-dose-only effect; inactive = flat fitted curve, though single readings scatter.
# Experiments:
# [1] = Cell Viability - LYMP2-002 (AID 977); note: series mostly up to about 92 µM
# Procedure, shortened: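 In this qHTS viability screen, 2500 human lymphoblastoid cells per well receive compound for 24 hr at 37 C, and luciferase-based ATP luminescence gives the viability signal. Tetraoctylammonium bromide serves as positive control.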
# [2] = Cell Viability - LYMP2-006 (AID 978); note: series mostly up to about 92 µM; nearly all actives have a fitted effect of over 60% in size
# Procedure, shortened: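 Human lymphoblastoid cells, 2500 per well, were preincubated 5 hr at 37 C, then exposed to compounds for 24 hr at 37 C in complete medium. Viability was read as intracellular ATP by CellTiter-Glo luminescence; AC50 from Hill-equation fits of qHTS concentration-response data.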
# [3] = Cell Viability - LYMP2-007 (AID 979);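 note: cells exposed to compound for 24 h before reading; nearly all actives have a fitted effect of over 60% in size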
# Procedure, shortened: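 qHTS cytotoxicity: 2500 cells/well, 5 hr 37 C settle, compound 24 hr 37 C, CellTiter-Glo 30 min RT, luminescence. Decrease in ATP = toxicity. AC50 by standard Hill equation; tetraoctylammonium bromide positive control.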
# [4] = Cell Viability - LYMP2-008 (AID 980); note: nearly all actives have a fitted effect of over 60% in size
# Procedure, shortened: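 Luminescent ATP read-out (CellTiter-Glo, 30 min RT) after 24 hr compound exposure at 37 C of human lymphoblastoid cells in complete medium. Decrease in ATP taken as cytotoxicity; AC50 derived by standard Hill fit of qHTS concentration-response data.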
# [5] = Cell Viability - LYMP2-012 (AID 982);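 note: cellular ATP by luciferase luminescence where a drop means cytotoxicity; cells exposed to compound for one day before reading; nearly all actives have a fitted effect of over 55% in size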
# [6] = Cell Viability - LYMP2-014 (AID 983); note: series mostly up to about 92 µM; nearly all actives have a fitted effect of over 50% in size
# Procedure, shortened: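 2500 cells/well, 5 hr 37 C; cpd 24 hr 37 C, complete medium; CellTiter-Glo 30 min RT, luminescence; ATP loss = toxicity; AC50 via Hill eqn; tetraoctylammonium bromide positive control.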
# [7] = Cell Viability - LYMP2-016 (AID 984); note: nearly all actives have a fitted effect of over 55% in size
# Procedure, shortened: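 Human lymphoblastoid cells (LYMP2-016), 2500/well in complete medium, preincubated 5 hr at 37 C, then compound-treated 24 hr at 37 C. Intracellular ATP read by CellTiter-Glo luminescence after 30 min at room temperature; AC50 from Hill-equation concentration-response fits.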
# [8] = Cell Viability - LYMP2-018 (AID 985); note: nearly all actives have a fitted effect of over 50% in size
# Procedure, shortened: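 2500 cells/well; 5 hr 37 C; cmpd 24 hr 37 C, complete medium; CellTiter-Glo 30 min RT; luminescence. Tetraoctylammonium bromide positive control. AC50 via Hill fit.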
# [9] = Cell Viability - LYMP2-020 (AID 986); note: series mostly up to about 92 µM; nearly all actives have a fitted effect of over 55% in size
# Procedure, shortened: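 qHTS, 2500 cells/well; 5 hr then 24 hr compound exposure, 37 C; CellTiter-Glo luminescence after 30 min RT; ATP decrease taken as cytotoxicity; AC50 via Hill equation; tetraoctylammonium bromide positive control.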
# [10] = Cell Viability - LYMP2-024 (AID 988); note: nearly all actives have a fitted effect of over 60% in size
# Procedure, shortened: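 ATP-based luminescence (CellTiter-Glo, 30 min RT) after 24 h compound exposure at 37 C of 2500 lymphoblastoid cells/well; decrease in ATP taken as cytotoxicity. qHTS concentration-response fitted to standard Hill equation for AC50.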
# [11] = Cell Viability - LYMP2-026 (AID 989); note: nearly all actives have a fitted effect of over 50% in size
# Procedure, shortened: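 qHTS cytotoxicity: 2500 cells/well, 5 hr 37 C, compound 24 hr 37 C, CellTiter-Glo 30 min RT, luminescence. Tetraoctylammonium bromide positive control. AC50 via standard Hill fit.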
# [12] = Cell Viability - LYMP1-002 - Assay at 24 hr (AID 993)
# Procedure, shortened: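 CellTiter-Glo luminescence (intracellular ATP) after 24 h compound exposure, 37 C, in LYMP1-002 human lymphoblastoid cells; decreased ATP taken as cytotoxicity. AC50 from standard Hill fit of concentration-response curves.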
# [13] = qHTS Assay for Identification of Small Molecule Inducers of Hypoxia Response (AID 2120; active = well fitted curve in the direction sought with a large enough effect in the signal ratio, with a control signal flat, not every such curve was filed as active; inconclusive = small, poorly fitted or top-dose-only effect, or a change in a side signal; inactive = no such curve, though single readings can be large or run the other way; the % refers to the signal ratio)
# Procedure, shortened: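 Read-out: CCF4 FRET emission ratio 460nm/530nm (excitation 405nm), converted to %Activity, with AC50 fitted across a compound titration. ME-180 cells carried an HRE-driven beta-lactamase reporter; compound exposure 17 h, 37 degrees C.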
# [14] = biological target: Estrogen receptor (Homo sapiens) (UniProt P03372); test: qHTS assay for small molecule antagonists of estrogen receptor alpha signaling (AID 588513; active = well fitted curve in the direction sought with a large enough effect in the signal ratio, with a control signal flat, not every such curve was filed as active; inconclusive = small, poorly fitted or top-dose-only effect, or effect the other way, or a change in a side signal; inactive = no such curve, though single readings can be large or run the other way; the % refers to the signal ratio; note: potency is the fitted concentration of half-maximal effect)
# Procedure, shortened: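 ER-alpha-UAS-bla GripTite HEK 293 cells in medium with 2% charcoal/dextran-treated FBS were preincubated 4 h at 37 C, dosed with compound (1:2 titration), stimulated with 0.5nM 17-beta-estradiol for 18 h, then read by CCF4 beta-lactamase fluorescence.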
# [15] = biological target: Estrogen receptor (Homo sapiens) (UniProt P03372); test: qHTS assay for small molecule agonists of estrogen receptor alpha signaling (AID 588514; calls by dose curve; note: potency is the fitted concentration of half-maximal effect; nearly all actives have a fitted effect of over 70% in size)
# Procedure, shortened: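 Read-out: CCF4 fluorescence from a beta-lactamase reporter in ER-alpha-UAS-bla HEK 293 cells after 18 hrs of compound exposure at 37 C. Normalized to 20 nM 17-beta-estradiol (100%) and DMSO (0%).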
# [16] = biological target: Androgen receptor (Homo sapiens) (UniProt P10275); test: qHTS assay for small molecule antagonists of androgen receptor signaling (AID 588516; active = well fitted curve in the direction sought with a large enough effect in the signal ratio, with a control signal flat, not every such curve was filed as active; inconclusive = small, poorly fitted or top-dose-only effect, or effect the other way, or a change in a side signal; inactive = no such curve, though single readings can be large or run the other way; the % refers to the signal ratio; note: potency is the fitted concentration of half-maximal effect)
# Procedure, shortened: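 AR-UAS-bla-GripTite HEK 293 cells (2000/well, 5 h at 37 C) received compound titrations, then R1881 at 10 nM final; after 16 h at 37 C, CCF4 dye 2 h RT, beta-lactamase fluorescence read; IC50 from Hill fits.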
# [17] = biological target: Peroxisome proliferator-activated receptor gamma (Homo sapiens) (UniProt P37231); test: qHTS assay for small molecule agonists of peroxisome proliferator-activated receptor gamma signaling (AID 588536; active = well fitted curve in the direction sought with a large enough effect in the signal ratio, with a control signal flat, not every such curve was filed as active; inconclusive = small, poorly fitted or top-dose-only effect, or effect the other way, or a change in a side signal; inactive = no such curve, though single readings can be large or run the other way; the % refers to the signal ratio)
# Procedure, shortened: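 Compound treatment: 16 h, 37 C, HEK293 GeneBLAzer cells. Detection: CCF4, 2 h RT. Values: Hill-fit EC50, efficacy as % of 2 uM rosiglitazone.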
# [18] = biological target: Peroxisome proliferator-activated receptor gamma (Homo sapiens) (UniProt P37231); test: qHTS assay for small molecule antagonists of peroxisome proliferator-activated receptor gamma signaling (AID 588537; active = well fitted inhibition curve with a large enough effect in the signal ratio, with a control signal flat, not every such curve was filed as active; inconclusive = small, poorly fitted or top-dose-only effect, or effect the other way, or a change in a side signal; the % refers to the signal ratio;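 note: reporter cells co-stimulated with 50 nM rosiglitazone agonist during compound treatment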)
# Procedure, shortened: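 HEK293 cells, PPAR-gamma-UAS-bla, 3000/well. Pre-incubation 6-6.5 h, 37 C. Compound titration with rosiglitazone 50 nM final, 16 h. CCF4 dye, 2 h RT, dual-emission fluorescence.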
# [19] = qHTS assay for small molecule agonists of retinoid X receptor alpha signaling (AID 588544; calls by dose curve); settings: HEK293T RXRa-UAS-bla, beta-lactamase reporter, 18 h; 530 nm emission
# [20] = biological target: Retinoic acid receptor RXR-alpha (Homo sapiens) (UniProt P19793); test: as above
# Sequence of Retinoic acid receptor RXR-alpha (Homo sapiens) (P19793 whole entry, looked up): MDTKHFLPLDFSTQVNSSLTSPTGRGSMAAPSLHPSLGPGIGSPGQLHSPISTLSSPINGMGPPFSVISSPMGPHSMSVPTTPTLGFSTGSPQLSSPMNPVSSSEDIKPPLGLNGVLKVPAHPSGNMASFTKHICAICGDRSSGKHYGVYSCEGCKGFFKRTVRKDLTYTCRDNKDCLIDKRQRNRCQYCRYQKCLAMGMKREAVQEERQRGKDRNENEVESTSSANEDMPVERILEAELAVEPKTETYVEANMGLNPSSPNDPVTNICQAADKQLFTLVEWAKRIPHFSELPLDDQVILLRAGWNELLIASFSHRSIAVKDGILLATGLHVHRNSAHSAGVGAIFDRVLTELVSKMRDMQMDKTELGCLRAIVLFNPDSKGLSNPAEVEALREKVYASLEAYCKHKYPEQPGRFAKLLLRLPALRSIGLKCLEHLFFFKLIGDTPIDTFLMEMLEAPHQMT
# Sequence of Peroxisome proliferator-activated receptor gamma (Homo sapiens) (P37231 whole entry, looked up): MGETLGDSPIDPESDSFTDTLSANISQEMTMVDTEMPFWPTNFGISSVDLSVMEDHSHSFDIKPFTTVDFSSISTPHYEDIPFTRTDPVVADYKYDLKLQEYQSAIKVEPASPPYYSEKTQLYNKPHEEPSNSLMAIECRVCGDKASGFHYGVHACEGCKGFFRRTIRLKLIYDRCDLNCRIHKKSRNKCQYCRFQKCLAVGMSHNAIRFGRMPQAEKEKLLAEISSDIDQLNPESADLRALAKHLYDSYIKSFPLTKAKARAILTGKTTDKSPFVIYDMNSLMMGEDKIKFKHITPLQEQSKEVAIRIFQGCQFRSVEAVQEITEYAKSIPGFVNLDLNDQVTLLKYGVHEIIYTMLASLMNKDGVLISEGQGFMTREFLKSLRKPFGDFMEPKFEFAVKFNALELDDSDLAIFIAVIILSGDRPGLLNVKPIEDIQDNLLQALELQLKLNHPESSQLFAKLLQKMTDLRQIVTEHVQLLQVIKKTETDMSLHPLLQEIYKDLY
# Sequence of Estrogen receptor (Homo sapiens) (P03372 whole entry, looked up): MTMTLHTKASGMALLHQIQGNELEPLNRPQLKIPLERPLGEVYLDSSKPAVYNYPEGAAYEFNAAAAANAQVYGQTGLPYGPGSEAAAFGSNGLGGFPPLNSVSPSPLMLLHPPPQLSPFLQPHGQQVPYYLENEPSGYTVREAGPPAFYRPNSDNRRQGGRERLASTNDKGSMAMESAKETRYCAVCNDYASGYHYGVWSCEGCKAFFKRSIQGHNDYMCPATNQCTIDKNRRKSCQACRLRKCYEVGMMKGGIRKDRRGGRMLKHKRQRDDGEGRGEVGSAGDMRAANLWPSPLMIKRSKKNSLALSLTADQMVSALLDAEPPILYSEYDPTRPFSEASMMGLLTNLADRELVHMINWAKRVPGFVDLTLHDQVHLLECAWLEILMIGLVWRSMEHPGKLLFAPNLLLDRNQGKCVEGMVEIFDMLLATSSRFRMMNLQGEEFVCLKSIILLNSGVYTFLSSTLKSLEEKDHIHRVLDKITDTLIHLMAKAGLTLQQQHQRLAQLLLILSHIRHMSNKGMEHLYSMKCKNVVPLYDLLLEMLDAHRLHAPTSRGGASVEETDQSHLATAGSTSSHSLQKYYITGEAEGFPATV
# Sequence of Androgen receptor (Homo sapiens) (P10275 whole entry, looked up): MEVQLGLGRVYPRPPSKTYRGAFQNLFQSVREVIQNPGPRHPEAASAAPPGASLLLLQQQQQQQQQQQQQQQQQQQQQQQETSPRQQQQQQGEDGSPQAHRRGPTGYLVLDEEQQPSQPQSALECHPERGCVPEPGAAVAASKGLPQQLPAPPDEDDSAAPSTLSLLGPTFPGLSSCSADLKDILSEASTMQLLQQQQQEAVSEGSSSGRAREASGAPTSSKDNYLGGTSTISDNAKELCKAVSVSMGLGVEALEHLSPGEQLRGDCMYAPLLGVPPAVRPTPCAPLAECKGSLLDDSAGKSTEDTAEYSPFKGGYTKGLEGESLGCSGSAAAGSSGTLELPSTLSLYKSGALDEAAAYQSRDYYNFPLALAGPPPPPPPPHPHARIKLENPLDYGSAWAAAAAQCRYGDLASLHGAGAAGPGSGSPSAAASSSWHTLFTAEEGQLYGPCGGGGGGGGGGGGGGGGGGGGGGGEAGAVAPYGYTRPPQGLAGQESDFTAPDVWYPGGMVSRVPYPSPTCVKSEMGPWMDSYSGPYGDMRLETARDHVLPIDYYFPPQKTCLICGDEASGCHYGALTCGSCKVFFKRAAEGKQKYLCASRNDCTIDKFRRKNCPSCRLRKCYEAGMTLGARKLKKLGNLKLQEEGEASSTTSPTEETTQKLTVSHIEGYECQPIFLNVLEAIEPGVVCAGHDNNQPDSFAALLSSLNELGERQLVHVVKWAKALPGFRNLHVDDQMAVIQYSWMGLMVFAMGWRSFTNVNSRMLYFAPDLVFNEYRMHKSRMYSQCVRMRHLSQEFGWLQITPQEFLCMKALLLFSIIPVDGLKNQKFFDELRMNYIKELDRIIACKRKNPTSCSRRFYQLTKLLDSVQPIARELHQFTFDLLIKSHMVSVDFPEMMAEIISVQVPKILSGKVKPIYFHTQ
smiles,measurement,setting,value
C[C@H]1CCCC(=O)CCC/C=C/c2cc(O)cc(O)c2C(=O)O1,Potency,[1],inactive
same,Potency,[2],inactive
same,Potency,[3],inactive
same,Potency,[4],inactive
same,Potency,[5],inactive
same,Potency,[6],inactive
same,Potency,[7],inactive
same,Potency,[8],inactive
same,Potency,[9],inactive
same,Potency,[10],inactive
same,Potency,[11],inactive
same,Potency,[12],inactive
same,outcome,[13],inactive
same,Potency,[14],14.1 µM [inconclusive] (active)
same,Potency,[15],0.01 µM (active)
same,Potency,[16],44.7 µM (active)
same,outcome,[17],inactive
same,Potency,[18],inactive
same,max response,[19],-13.4% and 26.9%
same,Potency,[20],inactive
